± gives the standard deviation.
How the values were obtained:
[1] = system: MILI (PIWIL2) piRISC loaded with L1MC piRNA (26 nt); test: pre-steady-state target cleavage rate (min^-1); guide: L1MC piRNA 5'p-UAACUAAAUACUAUGCAAGCUGUAGG; higher = faster piRNA-guided slicing of the target
How it was run: (§1)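 Cleave-'n-Seq used a transcribed, DNA-blocked target RNA library at 0.1 nM and active affinity-purified piRISC with one synthetic guide at 1 nM, with or without 500 nM GTSF1 partner protein, in HEPES–potassium acetate buffer at 33 °C for 0–8 or 0–960 min. Uncleaved targets were sequenced and normalised to depth and to weakly complementary targets, and three trials were pooled with k3 capped at 0.0001 min^-1. The pre-steady-state cleavage rate was estimated by a burst-and-steady-state fit.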

[2] = system: EfPiwi piRISC loaded with L1MC piRNA (26 nt); test: pre-steady-state target cleavage rate (min^-1); auxiliary factor: 500 nM Ephydatia muelleri Gtsf1; guide: L1MC piRNA 5'p-UAACUAAAUACUAUGCAAGCUGUAGG; MIWI and MILI are mouse PIWI proteins and EfPiwi is from a freshwater sponge; tags in brackets are library labels; higher = faster piRNA-guided slicing of the target
How it was run: as §1

[3] = auxiliary factor: 500 nM mouse GTSF1
[4] = auxiliary factor: none (no GTSF1)

Row | Sequence | pre-steady-state target cleavage rate [1, 3] | pre-steady-state target cleavage rate [1, 4] | pre-steady-state target cleavage rate [2]
1 | UCCUCCUACAGGUUGCAUAGUAUUUAGUUA | 0.264 ± 0.013 | 0.00924 ± 0.0019 | 0.0556 ± 0.013
2 | UCCUGGAUCAGGUUGCAUAGUAUUUAGUAA | 0.227 ± 0.016 | 0.00858 ± 0.0024 | 0.00537 ± 0.0021
3 | UCCUGCUACCGCUUGCAUAGUAUUUAGUUA | 0.368 ± 0.035 | 0.0103 ± 0.0044 | 0.0156 ± 0.005
4 | UCCUGCUACAGGAAGCAUAGUAUUUAGUUA | 0.282 ± 0.014 | 0.00969 ± 0.0027 | 0.0127 ± 0.0035
5 | UCCUCCUAGUCCUUGCAUAGUAUUUAGUUA | 0.235 ± 0.018 | 0.00692 ± 0.0015 | 0.0173 ± 0.0063
6 | UCCUGGAUGAGCGUUGCAUAGUAUUUAGUUA | 0.192 ± 0.017 | 0.00904 ± 0.0031 | 0.00582 ± 0.0034
7 | UCCUCCUACAGCUUGCAUAGUAUAUAGUUA | 0.242 ± 0.026 | 0.00534 ± 0.0019 | 0.00814 ± 0.0038
8 | UCCUGGAACAGCUGCAUAGUAUUUAGUUA | 0.279 ± 0.021 | 0.0069 ± 0.0026 | 0.0362 ± 0.0095
9 | UCCUGCUAUCAGCUUGCAUAGUAUUUAGUUA | 0.268 ± 0.022 | 0.00819 ± 0.0029 | 0.0613 ± 0.015
10 | UCCUGGAACAGCAUGCAUAGUAUAUAGUUA | 0.247 ± 0.025 | 0.0058 ± 0.0025 | 0.0106 ± 0.005
11 | UCCUGGAUCAGCUUGCAUAGUAUUUAGAUA | 0.114 ± 0.013 | 0.00393 ± 0.0016 | 0.00499 ± 0.0022
12 | UCCUCCUACAGCAUGCAUAGUUUUUAGUUA | 0.0554 ± 0.01 | 0.00447 ± 0.002 | 0.00379 ± 0.0028
13 | UCCUGGUACCGCUUGCAUAGUAUUUAGUUA | 0.293 ± 0.037 | 0.0123 ± 0.0052 | 0.00412 ± 0.0035
14 | UCCUCCUACAGCUUGCAUACUAUUUAGUUA | 0.088 ± 0.013 | 0.00383 ± 0.0021 | 0.00904 ± 0.0032
15 | UCCUGCUACAGCUUGCUUAGUAUAUAGUUA | 0.206 ± 0.028 | 0.00313 ± 0.0023 | 0.0125 ± 0.0047
16 | UCCUGGUACAGCUAGCUUAGUAUUUAGUUA | 0.248 ± 0.023 | 0.00768 ± 0.0025 | 0.00544 ± 0.0027
17 | UCCUGCUACAGCUUGCAUAGUGUUUAGUUA | 0.197 ± 0.02 | 0.00436 ± 0.0027 | 0.0065 ± 0.0019
18 | UCCUGGAUGUCCCUGCAUAGUAUUUAGUUA | 0.085 ± 0.014 | 0.00467 ± 0.0023 | 0.00326 ± 0.0026
19 | UCCUCCUUCAGCUUGCAAAGUAUUUAGUUA | 0.162 ± 0.015 | 0.00632 ± 0.0021 | 0.0828 ± 0.021

Row | Sequence | pre-steady-state target cleavage rate [1, 3] | pre-steady-state target cleavage rate [1, 4] | pre-steady-state target cleavage rate [2]
20 | UCCUGGAUCACCUUGCAUACUAUUUAGUUA | 0.0453 ± 0.011 | 0.00336 ± 0.0028 | 0.00341 ± 0.0028
21 | UCCUCCUACUGCUUGCAUAGUAAUUAGUUA | 0.2 ± 0.014 | 0.00554 ± 0.0017 | 0.0119 ± 0.0043
22 | UCCUGGUACACCUUGCUUAGUAUUUAGUUA | 0.134 ± 0.024 | 0.0117 ± 0.0037 | 0.00384 ± 0.0027
23 | UCCUCCUACUGCUUGCAUAGUAUUAAGUUA | 0.15 ± 0.018 | 0.00292 ± 0.0026 | 0.00682 ± 0.0034
24 | UCCUGCUACACCUUGCAUAGUUUUUAGUUA | 0.0358 ± 0.01 | 0.00475 ± 0.0022 | 0.00395 ± 0.002
25 | UCCUCCUACAGCAUGCAUAGUAUUUUGUUA | 0.143 ± 0.02 | 0.00296 ± 0.0027 | 0.00297 ± 0.0021
26 | UCCUGGAACAGGUUGCAUAGAAUUUAGUUA | 0.0524 ± 0.011 | 0.0038 ± 0.002 | 0.00258 ± 0.0014
27 | UCCUGGAAGAGCUUGCAUAGUAUUAAGUUA | 0.21 ± 0.023 | 0.00346 ± 0.0028 | 0.00519 ± 0.0018
28 | UCCUGGAUCAGCAUGCAUAGUAUUUAGAAA | 0.126 ± 0.018 | 0.0038 ± 0.0026 | 0.00356 ± 0.0021
29 | UCCUCCAUCAGCUUGCAUAGUAUUUAGUUA | 0.248 ± 0.018 | 0.00673 ± 0.002 | 0.0155 ± 0.005
30 | UCCUCCUACAGCUUGCUUAGUAUUUAGUAA | 0.203 ± 0.017 | 0.0037 ± 0.0021 | 0.00594 ± 0.0027
31 | UCCUGCUGACAGCUUGCAUAGUAUUUAGUUA | 0.327 ± 0.025 | 0.00993 ± 0.0029 | 0.0486 ± 0.013
32 | UCCUGCAACAGCUUGGAUAGUAUUUAGUUA | 0.251 ± 0.011 | 0.00806 ± 0.0021 | 0.0256 ± 0.0066
33 | UCCUGCUACAGGUUGCAUAGUAUUUAGUAA | 0.223 ± 0.024 | 0.0054 ± 0.0028 | 0.00478 ± 0.0019
34 | UCCUGGACCAGCUUGCAUAGUAUUUAGUUA | 0.246 ± 0.02 | 0.00604 ± 0.0027 | 0.159 ± 0.037
35 | UCCUGGUUCAGCUUGCAUACUAUUUAGUUA | 0.0631 ± 0.011 | 0.00505 ± 0.0024 | 0.00751 ± 0.0031
36 | UCCUGGAUGAGCAAGCAUAGUAUUUAGUUA | 0.12 ± 0.014 | 0.00601 ± 0.0021 | 0.0118 ± 0.0048
37 | UCCUGGAUCAGCUUGCUUACUAUUUAGUUA | 0.0672 ± 0.0086 | 0.00436 ± 0.0022 | 0.0032 ± 0.0024
38 | UCCUGGAACAGCUUGCAUAGUAUUUAAGUUA | 0.195 ± 0.029 | 0.00781 ± 0.0028 | 0.0138 ± 0.0052

Row | Sequence | pre-steady-state target cleavage rate [1, 3] | pre-steady-state target cleavage rate [1, 4] | pre-steady-state target cleavage rate [2]
39 | UCCUGGAACAGGAUGCAUAGUAUUUAGUAA | 0.221 ± 0.021 | 0.00369 ± 0.0022 | 0.0055 ± 0.0028
40 | UCCUGGAACAGCUUGCAUAGUAGUUAGUUA | 0.138 ± 0.018 | 0.00378 ± 0.0026 | 0.00926 ± 0.0027
41 | UCCUCCUACAGCUCGCAUAGUAUUUAGUUA | 0.288 ± 0.019 | 0.0109 ± 0.0027 | 0.0845 ± 0.019
42 | UCCUGGAUCAGCUGUGCAUAGUAUUUAGUUA | 0.232 ± 0.017 | 0.0109 ± 0.0034 | 0.0791 ± 0.016
43 | UCCUCCUACAGCAUGGAUAGUAUUUAGUUA | 0.269 ± 0.014 | 0.00942 ± 0.0022 | 0.096 ± 0.023
44 | UCCUCCUAGAGCUUGCAAAGUAUUUAGUUA | 0.14 ± 0.0099 | 0.00516 ± 0.002 | 0.0214 ± 0.006
45 | UCCUGGAUGUCCUUGCAUAGUAUUUAAGUUA | 0.173 ± 0.023 | 0.00879 ± 0.0027 | 0.0217 ± 0.0093
46 | UCCUCCUACAGCUUGCAUUGUAUUUUGUUA | 0.0994 ± 0.015 | 0.00327 ± 0.0022 | 0.00442 ± 0.0027
47 | UCCUGCUACAGGUUGCAUAGUUUUUAGUUA | 0.0345 ± 0.007 | 0.0063 ± 0.0021 | 0.00998 ± 0.0028
48 | UCCUGCUACAGGAUGCAUAGUAUUUAGUAA | 0.301 ± 0.044 | 0.00446 ± 0.0019 | 0.00317 ± 0.0021
49 | UCCUCCUAGAGCUUGCUUAGUAUUUAGUUA | 0.261 ± 0.014 | 0.00563 ± 0.0022 | 0.0217 ± 0.0064
50 | UCCUCCUACAGCUUGCAUAGUAUUUCGUUA | 0.243 ± 0.043 | 0.0033 ± 0.0031 | 0.00416 ± 0.0023
51 | UCCUGGUACAGCUAGCAUAGUAUUUUGUUA | 0.085 ± 0.028 | 0.00427 ± 0.0033 | 0.00396 ± 0.0023
52 | UCCUGGUACAGCUUGGCAUAGUAUUUAGUUA | 0.4 ± 0.093 | 0.00473 ± 0.0036 | 0.05 ± 0.016
53 | UCCUGGAUGUGCUUGCAUAGUAUUUAGGUUA | 0.102 ± 0.019 | 0.00588 ± 0.0033 | 0.00262 ± 0.0021
54 | UCCUGCUACAGCUCGCAUAGUAUUUAGUUA | 0.264 ± 0.015 | 0.00757 ± 0.0027 | 0.0122 ± 0.0028
55 | UCCUGGAACAGGAAGCAUAGUAUUUAGUUA | 0.199 ± 0.016 | 0.00491 ± 0.0024 | 0.00471 ± 0.002
56 | UCCUGGAUCAGCAUGCAAAGUAUUUAGUUA | 0.098 ± 0.011 | 0.0074 ± 0.0018 | 0.0037 ± 0.0031
57 | UCCUCCUACAGCUGGCAUAGUAUUUAGUUA | 0.294 ± 0.02 | 0.00732 ± 0.0023 | 0.0728 ± 0.02

From the supplement of paper PMC10338343
